The nature of assay [1]: qHTS assay for small molecule agonists of the antioxidant response element (ARE) signaling pathway measured by Nrf2-dependant transcriptional activity - cell viability counter screen (AID 720653; active = well fitted curve in the direction sought with a large enough effect in the repeat runs; an effect the other way counts as inactive or inconclusive; also: % is scaled to controls: 0 for no effect and ±100 for the full control effect). The settings on record: ARE-bla HepG2 viability, CellTiter-Glo ATP luminescence, 16 h; max response: stronger effect = lower value. The essentials: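 ARE-bla HepG2 cells (2,000/well) rested 5 hrs at 37C/5% CO2, then exposed to compounds in DMSO for 16 hrs. Viability was read in the same wells as intracellular ATP by luminescence, 30 min at room temperature after reagent addition.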
(Quantitative high-throughput screening tests each substance at several concentrations.)

Assay [2] in a line: qHTS assay for cell viability of HEK293 cells (AID 743288; active = well fitted curve in the direction sought with a large enough effect; an effect the other way counts as inactive or inconclusive; also: % is scaled to controls: 0 for no effect and ±100 for the full control effect; nearly all actives have a fitted effect of over 50% in size). The settings on record: ATP luminescence (CellTiter-Glo), 18 h; max response: stronger effect = lower value. The essentials:
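Steps: plate 2,000 parental HEK293 cells per well; incubate ≥5 h, 37 C; add compounds in DMSO; incubate 18 h, 37 C; add CellTiter-Glo; wait 30 min at room temperature; read luminescence.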

Assay [3] can be described thus: qHTS assay for cell viability of the p53RE-bla HCT-116 cell line (AID 743292; active = well fitted curve in the direction sought with a large enough effect; an effect the other way counts as inactive or inconclusive; also: % is scaled to controls: 0 for no effect and ±100 for the full control effect; nearly all actives have a fitted effect of over 55% in size). The essentials:
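ATP-based luminescent viability (CellTiter-Glo, 30 min RT) after 16 h compound treatment at 37 C of p53RE-bla HCT-116 cells, seeded at 4,000 cells/well and rested 5 h before dosing.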

Assay [4] is described as follows: qHTS profiling of the MIPE4 collection as inhibitors of Plasmodium falciparum (3D7) proliferation (AID 743344).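 Also: scaled between DMSO vehicle wells and 0.29 µM artemisinin as full inhibition.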 The following applies: P. falciparum 3D7 in erythrocytes, SYBR Green DNA fluorescence, 72 h; at 28.5 µM (top of the series) unless noted. The essentials:
(§1)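 Parasite DNA was quantified by SYBR Green I fluorescence (ex 485, em 535 nm) after overnight lysis in saponin/Triton buffer at room temperature. Cultures at 0.3% parasitemia and 2.5% hematocrit were first exposed to compound for 72 h at 37 C; signals were normalised to artemisinin (0.29 uM) and vehicle wells.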

Assay [5] is described as follows: qHTS profiling of the MIPE4 collection as inhibitors of Plasmodium falciparum (DD2) proliferation (AID 743345). The settings on record: P. falciparum Dd2 in erythrocytes, SYBR Green DNA, 72 h; at 28.5 µM (top of the series) unless noted. The essentials:
as §1

Assay [6] in a line: qHTS profiling of the MIPE4 collection as inhibitors of Plasmodium falciparum (DD2) proliferation (Rep 2) (AID 743346). The following applies: P. falciparum Dd2 in erythrocytes, SYBR Green DNA, 72 h; at 28.5 µM (top of the series) unless noted. The essentials:
as §1

Assay [7] is described as follows: qHTS profiling of the MIPE4 collection as inhibitors of Plasmodium falciparum (HB3) proliferation (AID 743347).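 Also: plate controls were DMSO vehicle wells for no effect and artemisinin wells for full effect.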 The settings on record: P. falciparum HB3 in erythrocytes, SYBR Green DNA, 72 h; at 28.5 µM (top of the series) unless noted. The essentials: as §1
Assay [8] in a line: High-throughput drug toxicity screening in the BPDCN cell line Gen2.2 (AID 1224824).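 Also: cells exposed to compounds for 48 h before reading.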 The settings on record: Gen2.2 BPDCN cells; at 45.8 µM (top of the series) unless noted. The essentials: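 Gen2.2 cells, 500 per well in phenol red-free RPMI with 10% FBS, exposed to compounds 48 h at 37 C, 5% CO2; viability by CellTiter-Glo luminescence. Percent activity scaled to DMSO (100%) and 9.2 uM bortezomib final (0%).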

The nature of assay [9]: High-throughput drug toxicity screening in the BPDCN cell line Cal-1 (AID 1224825). The settings on record: Cal-1 BPDCN cell viability, qHTS; at 45.8 µM (top of the series) unless noted. The essentials: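 Viability of the BPDCN line Cal-1 is measured as ATP-based luminescence (CellTiter-Glo) following 48 h incubation with compounds. Percent activity uses DMSO-treated wells as 100% and 9.2 uM bortezomib as 0%.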

A short description of assay [10]: qHTS Screen of the MIPE 4.0 Collection Against Ewings Sarcoma (RDES) (AID 1259252; active = well fitted curve in the direction sought with a large enough effect; an effect the other way counts as inactive or inconclusive; also: nearly all actives have a fitted effect of over 35% in size; also: potency is read from the fitted curve at half-maximal effect). The essentials: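 Here, cells in 5% FBS RPMI were exposed for two days (48 h) to compound dilutions added four hours after plating. ATP-based CellTiter-Glo luminescence measured viability, normalized to vehicle and no-cell blanks.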
A short description of assay [11]: qHTS assay for measurement of the activity of small molecule inhibitors on Zika virus induced Caspase-3 activity in human astrocytoma cells (AID 1224859; active = well fitted curve in the direction sought with a large enough effect; an effect the other way counts as inactive or inconclusive;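 also: plate controls were ZIKV-infected untreated cells for no effect and uninfected cells for full effect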). The essentials:
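In SNB-19 cells plated at 250 cells/well and grown 16-20 h, compounds were applied 1 h before ZIKV (2 FFU/cell). Six hours later caspase-3/7 luminescence was recorded.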

Assay [12] is described as follows: qHTS profiling for inhibitors of Plasmodium falciparum (DD2) proliferation (AID 743323). The following applies: lower = more inhibition; at 28.7 µM (top of the series). The essentials: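 SYBR Green fluorescence (ex 485, em 535 nm) of lysed cultures gives parasite DNA content; wells normalized to artemisinin (0.29 uM) and DMSO controls. Infected red cells: 0.3% parasitemia, 2.5% hematocrit, 72 h, 37 C.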

Assay [13] can be described thus: qHTS profiling for inhibitors of Plasmodium falciparum (HB3) proliferation (AID 743324; active = well fitted curve in the direction sought with a large enough effect; an effect the other way counts as inactive or inconclusive;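 also: 100% = DMSO vehicle wells and 0% = artemisinin-treated control wells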). The following applies: Plasmodium falciparum HB3 blood-stage proliferation; at 28.7 µM (top of the series). The essentials: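 SYBR Green fluorescence (485 ex/535 em) of lysed cultures, incubated overnight at room temperature in the dark, quantifies parasite DNA. Infected erythrocytes at 0.3% parasitemia and 2.5% hematocrit were exposed 72 h; values normalized to DMSO and 0.29 uM artemisinin controls.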

Values joined by “and” are separate entries in the source; they are usually repeats but may differ in a detail not shown here. Identical values can stand only once. Results filed as inconclusive are left out. Active and inactive are the calls of the source. Unless noted, no rule for the calls is given here.

With `O=c1c(O)c(-c2ccc(O)cc2)oc2cc(O)cc(O)c12`, the max response is -6.13% (inactive) and -4.97% (inactive) in assay [1]; 3.99% (inactive) and -0.18% (inactive) in assay [2]. For the same molecule, the Potency entry in assay [3] was “inactive”. For the same molecule, the parasite growth, % of DMSO control in [4] stood at 24.5%. Also, the parasite growth remaining, % of DMSO control (lower = more inhibition) in assay [5] came out at 97.3%. In addition, the parasite growth, % of control (lower = inhibition) in assay [6] turned out to be 27.5%. Moreover, the growth, % of control in assay [7] came to 19.7%. Also, in assay [8], the cell viability, % of control (lower = more cytotoxic) was 140%. For the same molecule, in assay [9], the viability (% of control) worked out at 13.1%. For the same molecule, the Potency in assay [10] is 16.6 µM (active).
In turn, `CC(C)OC(=O)CCCC=CC[C@@H]1[C@H](C=C[C@@H](O)COc2cccc(C(F)(F)F)c2)[C@H](O)C[C@@H]1O` came in with a parasite growth, % of DMSO control in [4] of 23.8%. Besides, in assay [5], the parasite growth remaining, % of DMSO control (lower = more inhibition) was 76.3%. Also, in assay [6], the parasite growth, % of control (lower = inhibition) turned out to be 33.1%. Besides, in [7], the growth, % of control was 15.8%. For the same molecule, the cell viability, % of control (lower = more cytotoxic) in assay [8] stood at 286%. The viability (% of control) in assay [9] was found to be 63.7%. The Potency entry in assay [11] was “inactive”.
On to `Nc1ncnc2c1ncn2[C@@H]1O[C@@H](CO)[C@H](O)[C@H]1O`, for which, in assay [4], the parasite growth, % of DMSO control was 103%. The parasite growth remaining, % of DMSO control (lower = more inhibition) in assay [5] came to 84.1%. In addition, in assay [6], the parasite growth, % of control (lower = inhibition) was 114%. Besides, the growth, % of control in assay [7] is 111%. In addition, the cell viability, % of control (lower = more cytotoxic) in [8] amounted to 235%. Besides, in assay [9], the viability (% of control) was 117%. In addition, the Potency entry in [11] was “inactive”.
For `c1ccc2c(Cc3c[nH]c4ccccc34)c[nH]c2c1`, in [4], the parasite growth, % of DMSO control is 22.8%. Also, in assay [5], the parasite growth remaining, % of DMSO control (lower = more inhibition) came out at 60.6%. Besides, in assay [6], the parasite growth, % of control (lower = inhibition) came out at 22.5%. The growth, % of control in assay [7] came to 23.8%. Moreover, the cell viability, % of control (lower = more cytotoxic) in assay [8] turned out to be 29.3%. The viability (% of control) in [9] is 13.2%.
`Cc1ccccc1C(C(=O)NC1CCCCC1)N(C(=O)Cn1ccnc1C)c1cccc(F)c1` (stereo unspecified) had a parasite growth, % of DMSO control in assay [4] of 103%. Moreover, in [5], the parasite growth remaining, % of DMSO control (lower = more inhibition) worked out at 36.3%. Moreover, the parasite growth, % of control (lower = inhibition) in assay [6] came out at 25.9%. Moreover, the growth, % of control in assay [7] came to 271%. Besides, in assay [8], the cell viability, % of control (lower = more cytotoxic) is 125%. Besides, in [9], the viability (% of control) was 107%. Also, the Potency result in [11] was “inactive”.
Regarding `O=C(CCc1ccc(O)cc1)c1c(O)cc(O)cc1O[C@@H]1O[C@H](CO)[C@H](O)[C@H](O)[C@H]1O`, the parasite growth, % of DMSO control in [4] is 272%. In addition, the parasite growth remaining, % of DMSO control (lower = more inhibition) in assay [5] came out at 79.6%. Also, the parasite growth, % of control (lower = inhibition) in assay [6] amounted to 57.9%. In assay [8], the cell viability, % of control (lower = more cytotoxic) came to 238%. Moreover, in assay [9], the viability (% of control) was 107%.
As to `CO[C@H]1C=CC=C(C)C(=O)NC2=CC(=O)C(NCCN(C)C)=C(C[C@@H](C)C[C@H](OC)[C@@H](O)[C@@H](C)C=C(C)[C@@H]1OC(N)=O)C2=O`, the activity, percent of control in [12] is -0.115%. Further, in [13], the remaining proliferation (% of control), lower = more inhibition was -2.33%. For the same molecule, in [4], the parasite growth, % of DMSO control stood at 5.12%. The parasite growth remaining, % of DMSO control (lower = more inhibition) in [5] stood at 6.82%. For the same molecule, the parasite growth, % of control (lower = inhibition) in [6] worked out at 6.75%. In [7], this molecule registered a growth, % of control of 6.65%. In addition, the cell viability, % of control (lower = more cytotoxic) in [8] is 4.49%. Further, the viability (% of control) in assay [9] amounted to 3.52%. In assay [11], the Potency entry was “inactive”.
The molecule `Nc1nc(F)nc2c1ncn2[C@@H]1O[C@H](COP(=O)(O)O)[C@@H](O)[C@H]1O` showed a parasite growth, % of DMSO control in assay [4] of 27.2%. Moreover, the parasite growth remaining, % of DMSO control (lower = more inhibition) in assay [5] was 19.9%. Further, in assay [6], the parasite growth, % of control (lower = inhibition) amounted to 10.9%. The same molecule returned a growth, % of control in [7] of 8.49%. Besides, in assay [8], the cell viability, % of control (lower = more cytotoxic) turned out to be 97.6%. In assay [9], the viability (% of control) stood at 12.5%. Moreover, the Potency result in assay [11] is “inactive”. In assay [10], the Potency was 11.8 µM (active).
For the molecule `N#CC(=C(N)Sc1ccccc1N)C(C#N)=C(N)Sc1ccccc1N`, the parasite growth, % of DMSO control in assay [4] came out at 4.41%. Further, the parasite growth remaining, % of DMSO control (lower = more inhibition) in assay [5] amounted to 12.1%. For the same molecule, in [6], the parasite growth, % of control (lower = inhibition) was 10.6%. In assay [7], this molecule returned a growth, % of control of 5.29%. In addition, the cell viability, % of control (lower = more cytotoxic) in assay [8] worked out at 16.6%. For the same molecule, in [9], the viability (% of control) was 12.1%. Also, the Potency result in assay [11] is “inactive”.
In [4], `CC(=Cc1ccccc1)C=C1SC(=S)N(CC(=O)O)C1=O` displayed a parasite growth, % of DMSO control of 92.1%. For the same molecule, the parasite growth remaining, % of DMSO control (lower = more inhibition) in assay [5] amounted to 102%. Moreover, in assay [6], the parasite growth, % of control (lower = inhibition) came out at 81.2%. Besides, the growth, % of control in assay [7] came to 98.1%. The cell viability, % of control (lower = more cytotoxic) in assay [8] worked out at 124%. For the same molecule, the viability (% of control) in assay [9] turned out to be 125%. Moreover, the Potency result in [11] and in assay [10] was “inactive” throughout.
As to `C[N+]1(C)[C@@H]2CC(OC(=O)[C@H](CO)c3ccccc3)C[C@H]1[C@H]1O[C@@H]12` (stereo partly specified), in assay [4], the parasite growth, % of DMSO control is 93.9%. Further, the parasite growth, % of control (lower = inhibition) in [6] was 84.8%. The cell viability, % of control (lower = more cytotoxic) in assay [8] came to 112%. Moreover, the viability (% of control) in assay [9] came to 130%. The Potency result in [11] is “inactive”.
`CC[C@]1(O)C[C@@H]2CN(CCc3c([nH]c4ccccc34)[C@@](C(=O)OC)(c3cc4c(cc3OC)N(C=O)[C@@H]3C45CCN4CC=C[C@](CC)([C@H]45)[C@@H](OC(C)=O)[C@]3(O)C(=O)OC)C2)C1` (stereo partly specified) registered a parasite growth, % of DMSO control in [4] of 5.87%. Further, the parasite growth remaining, % of DMSO control (lower = more inhibition) in assay [5] stood at 10.2%. The parasite growth, % of control (lower = inhibition) in assay [6] came to 16.2%. Also, the growth, % of control in assay [7] was determined as 3.8%. Besides, the cell viability, % of control (lower = more cytotoxic) in assay [8] was 15%. The viability (% of control) in [9] worked out at 51.8%. Also, the Potency result in assay [11] was “inactive”.

These data come from PubChem BioAssay (NCATS).
